Measurements as given in PubChem BioAssay (Tox21).
Results filed as inconclusive are left out. Calls of active or inactive are those of the source. Unless noted, calls follow the shape of the dose curve; as a rule, active = well fitted curve in the direction sought with a large enough effect in the repeat runs; inconclusive = weak or mixed curves; inactive = no such curve, though single readings can be large; an effect the other way counts as inactive or inconclusive.

Assays:
[1] = biological target: Aryl hydrocarbon receptor (Homo sapiens) (UniProt P35869); test: qHTS assay to identify small molecule that activate the aryl hydrocarbon receptor (AhR) signaling pathway (AID 743085); also: nearly all actives have a fitted effect of over 15% in size; also: potency is read from the fitted curve at half-maximal effect;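 as to activation: HG2L7.5c1 human HepG2 liver cells with stably integrated DRE-driven firefly reporter; series mostly up to about 70 µM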
Outline: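 HepG2 cells stably carrying a 20-DRE firefly luciferase reporter (HG2L7.5c1) treated with compound for 24 hr at 37C. Luciferase read by ONE-Glo luminescence, with CellTiter-Fluor viability read first.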

[2] = biological target: Peroxisome proliferator-activated receptor gamma (Homo sapiens) (UniProt P37231); test: qHTS assay to identify small molecule agonists of the peroxisome proliferator-activated receptor gamma (PPARg) signaling pathway (AID 743094; active = well fitted activation curve with a large enough effect in the signal ratio in the repeat runs, not every such curve was filed as active; the % refers to the signal ratio)
Outline: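 Quantitative HTS agonist mode: stable HEK293H line with UAS-beta-lactamase reporter under PPARg control, 17 h compound exposure at 37C, fluorescence after 1 h FRET substrate loading at room temperature.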

[3] = biological target: Peroxisome proliferator-activated receptor gamma (Homo sapiens) (UniProt P37231); test: qHTS assay to identify small molecule antagonists of the peroxisome proliferator-activated receptor gamma (PPARg) signaling pathway (AID 743191; calls by dose curve; also: series mostly up to about 63 µM; nearly all actives have a fitted effect of over 30% in size)
Outline: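 GeneBLAzer PPARg UAS-bla HEK293H cells, 5 h post-plating, exposed to compounds 17 h at 37C. LiveBLAzer B/G FRET substrate added for 1 h at room temperature; beta-lactamase reporter read by fluorescence intensity.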

[4] = qHTS assay for small molecule activators of the heat shock response signaling pathway - cell viability counter screen (AID 743209); also: nearly all actives have a fitted effect of over 50% in size
Outline: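 First, HSE-bla HeLa cells were seeded at 1500 cells/well and kept overnight at 37 C. Next, compounds were pinned in and incubated 5 h. After the FRET substrate step, CellTiter-Glo was added and luminescence read 30 min later.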

[5] = qHTS assay for small molecule activators of the heat shock response signaling pathway (AID 743210; active = well fitted activation curve with a large enough effect in the signal ratio in the repeat runs, with a control signal flat, not every such curve was filed as active; the % refers to the signal ratio; also: series mostly up to about 63 µM)
Outline: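 HSE-bla HeLa cells (beta-lactamase reporter under heat shock response elements), plated overnight, then exposed to compounds 5 h at 37 C; LiveBLAzer B/G FRET substrate added, 2.5 h at room temperature, fluorescence intensity read.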

[6] = qHTS assay to identify small molecule agonists of the peroxisome proliferator-activated receptor delta (PPARd) signaling pathway - cell viability counter screen (AID 743211); also: nearly all actives have a fitted effect of over 55% in size
Outline: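 PPARd-bla HEK293H cells (3000/well) were pre-incubated 5 h at 37 C, then exposed to compound for 17 h at 37 C. After 2 h with LiveBLAzer substrate, CellTiter-Glo was added to the same wells; luminescence read after 30 min at room temperature.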

[7] = biological target: Peroxisome proliferator-activated receptor delta (Homo sapiens) (UniProt Q03181); test: qHTS assay to identify small molecule agonists of the peroxisome proliferator-activated receptor delta (PPARd) signaling pathway (AID 743212; calls by dose curve)
Outline: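 GeneBLAzer UAS-bla HEK293H cells carrying a PPARδ construct were exposed to compounds at 37 °C. Beta-lactamase activity was read by FRET fluorescence after 2 h at room temperature with LiveBLAzer B/G substrate.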

[8] = qHTS assay to identify small molecule antagonists of the peroxisome proliferator-activated receptor delta (PPARd) signaling pathway - cell viability counter screen (AID 743213); also: nearly all actives have a fitted effect of over 50% in size
Outline: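 PPARd-bla HEK293H cells were treated with compounds plus agonist L165041 (300 nM final) for 17 h at 37 C. Viability was then read in the same wells by CellTiter-Glo luminescence after 30 min at room temperature.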

[9] = biological target: Peroxisome proliferator-activated receptor delta (Homo sapiens) (UniProt Q03181); test: qHTS assay to identify small molecule antagonists of the peroxisome proliferator-activated receptor delta (PPARd) signaling pathway (AID 743215; active = well fitted inhibition curve with a large enough effect in the signal ratio in the repeat runs, not every such curve was filed as active; the % refers to the signal ratio;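 also: cells stimulated with agonist L165041 at 300 nM final during compound exposure; series mostly up to about 62 µM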)
Outline: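 Inhibition of L165041-driven (300 nM final) PPARd signaling is scored in HEK293H UAS-bla cells. Exposure lasts 17 h at 37 C; beta-lactamase activity is then read by FRET substrate fluorescence after 2 h at room temperature.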

[10] = qHTS assay to identify small molecule agonists of the farnesoid-X-receptor (FXR) signaling pathway - cell viability counter screen (AID 743218); also: nearly all actives have a fitted effect of over 45% in size
Outline: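 Cytotoxicity counter-screen run in parallel, same wells: FXR-UAS-bla HEK 293T cells dosed 16 h at 37 C, viability read by CellTiter-Glo luminescence after 30 min at room temperature.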

[11] = qHTS assay to identify small molecule antagonists of the farnesoid-X-receptor (FXR) signaling pathway - cell viability counter screen (AID 743221; active = well fitted cell-killing curve with a large enough effect in the repeat runs, not every such curve was filed as active; also: nearly all actives have a fitted effect of over 50% in size)
Outline: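 GeneBLAzer FXR-UAS-bla HEK 293T cells, compound plus chenodeoxycholic acid (50 uM final), 16 h at 37 C. CellTiter-Glo added to the same wells after the beta-lactamase read; luminescence read after 30 min at room temperature as viability.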

[12] = biological target: Vitamin D3 receptor (Homo sapiens) (UniProt P11473); test: qHTS assay to identify small molecule agonists of the vitamin D receptor (VDR) signaling pathway (AID 743222; calls by dose curve)
Outline: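 Quantitative HTS agonist-mode screen: compounds in DMSO were pin-transferred onto VDR-bla cells and incubated 16 h at 37C, 5% CO2. Reporter activity was detected with LiveBLAzer B/G FRET substrate after 2 h at room temperature.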

[13] = biological target: Vitamin D3 receptor (Homo sapiens) (UniProt P11473); test: qHTS assay to identify small molecule antagonists of the vitamin D receptor (VDR) signaling pathway (AID 743223; active = well fitted inhibition curve with a large enough effect in the signal ratio in the repeat runs, not every such curve was filed as active; the % refers to the signal ratio)
Outline: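 VDR-bla cells were treated with compound plus 3 nM final 1alpha,25-dihydroxyvitamin D3 for 16 h at 37C. Beta-lactamase reporter read by B/G FRET substrate fluorescence after 2 h at room temperature. qHTS format.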

[14] = qHTS assay to identify small molecule that activate the aryl hydrocarbon receptor (AhR) signaling pathway - cell viability counter screen (AID 743086);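 also: HepG2 liver cells carrying the AhR DRE luciferase reporter; series mostly up to about 70 µM; nearly all actives have a fitted effect of over 45% in size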
Outline: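 HepG2-AhR-luc (HG2L7.5c1) cells, 4000/well, treated 24 h at 37 C with compound; viability measured as CellTiter-Fluor fluorescence after 30 min in the same wells as the luciferase read.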

[15] = qHTS assay to identify small molecule antagonists of the peroxisome proliferator-activated receptor gamma (PPARg) signaling pathway - cell viability counter screen (AID 743194); also: nearly all actives have a fitted effect of over 55% in size
Outline: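 Cytotoxicity counter screen in PPARg-bla HEK293H cells, same wells as reporter assay. Compounds plus 50 nM rosiglitazone (final) for 17 h at 37 C, then viability read by CellTiter-Glo luminescence.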

[16] = qHTS assay for small molecule agonists of the antioxidant response element (ARE) signaling pathway (AID 743202; active = well fitted activation curve with a large enough effect in the signal ratio in the repeat runs, not every such curve was filed as active; the % refers to the signal ratio)
Outline: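 ARE-bla HepG2 cells (beta-lactamase reporter under the antioxidant response element), plated 5 hours, then exposed to compounds 16 hours at 37 C. LiveBLAzer B/G FRET substrate added for 2 hours at room temperature; fluorescence intensity read.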

[17] = qHTS assay for small molecule agonists of the antioxidant response element (ARE) signaling pathway - cell viability counter screen (AID 743203; calls by dose curve; also: nearly all actives have a fitted effect of over 55% in size)
Outline: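 Seeded at 2,000 cells/well, ARE-bla HepG2 cells were incubated 5 hrs before compound addition. After 16 hrs of treatment at 37C with 5% CO2, CellTiter-Glo reagent was added and luminescence read 30 min later.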

[18] = biological target: Bile acid receptor (Homo sapiens) (UniProt Q96RI1); test: qHTS assay to identify small molecule antagonists of the farnesoid-X-receptor (FXR) signaling pathway (AID 743217; active = well fitted inhibition curve with a large enough effect in the signal ratio in the repeat runs, not every such curve was filed as active; the % refers to the signal ratio)
Outline: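 Antagonist mode against 50 uM (final) chenodeoxycholic acid stimulation in FXR-bla HEK 293T cells, 16 h at 37 °C. Inhibition detected as reduced beta-lactamase activity via LiveBLAzer B/G FRET fluorescence after 2 h at room temperature.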

[19] = biological target: Bile acid receptor (Homo sapiens) (UniProt Q96RI1); test: qHTS assay to identify small molecule agonists of the farnesoid-X-receptor (FXR) signaling pathway (AID 743220; active = well fitted activation curve with a large enough effect in the signal ratio in the repeat runs, not every such curve was filed as active; the % refers to the signal ratio)
Outline: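 Beta-lactamase reporter under UAS control in GeneBLAzer FXR HEK 293T cells (5000/well) measured with LiveBLAzer FRET substrate after 2 h at room temperature. Compound exposure lasted 16 h at 37C.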

[20] = qHTS assay to identify aromatase inhibitors - cell viability counter screen (AID 743084);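 also: cells stimulated with testosterone during compound exposure; nearly all actives have a fitted effect of over 55% in size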
% is scaled to controls: 0 for no effect and ±100 for the full control effect.

Chain of Aryl hydrocarbon receptor (Homo sapiens) (P35869 whole entry, looked up): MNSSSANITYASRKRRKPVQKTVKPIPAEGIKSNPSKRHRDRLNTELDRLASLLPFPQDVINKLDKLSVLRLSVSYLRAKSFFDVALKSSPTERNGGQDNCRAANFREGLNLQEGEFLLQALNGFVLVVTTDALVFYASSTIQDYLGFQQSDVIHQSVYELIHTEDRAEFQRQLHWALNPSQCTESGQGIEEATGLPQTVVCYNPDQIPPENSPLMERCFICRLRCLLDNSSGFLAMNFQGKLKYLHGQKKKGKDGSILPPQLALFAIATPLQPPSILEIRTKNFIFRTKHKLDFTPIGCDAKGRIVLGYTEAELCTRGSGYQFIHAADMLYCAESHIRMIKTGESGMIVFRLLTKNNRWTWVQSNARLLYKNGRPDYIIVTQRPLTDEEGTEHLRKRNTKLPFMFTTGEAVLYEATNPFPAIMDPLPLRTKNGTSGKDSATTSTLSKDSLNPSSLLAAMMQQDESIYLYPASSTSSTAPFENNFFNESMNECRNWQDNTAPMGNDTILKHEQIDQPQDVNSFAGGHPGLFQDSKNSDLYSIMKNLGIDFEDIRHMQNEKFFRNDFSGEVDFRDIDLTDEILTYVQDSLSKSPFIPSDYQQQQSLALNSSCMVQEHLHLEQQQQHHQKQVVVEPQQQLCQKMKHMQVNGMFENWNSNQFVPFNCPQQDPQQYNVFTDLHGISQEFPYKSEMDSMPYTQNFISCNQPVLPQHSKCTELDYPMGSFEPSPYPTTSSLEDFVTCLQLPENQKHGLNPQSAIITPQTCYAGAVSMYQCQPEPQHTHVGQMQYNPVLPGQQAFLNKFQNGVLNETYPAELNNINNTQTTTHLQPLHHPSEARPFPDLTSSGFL
Chain of Peroxisome proliferator-activated receptor delta (Homo sapiens) (Q03181 whole entry, looked up): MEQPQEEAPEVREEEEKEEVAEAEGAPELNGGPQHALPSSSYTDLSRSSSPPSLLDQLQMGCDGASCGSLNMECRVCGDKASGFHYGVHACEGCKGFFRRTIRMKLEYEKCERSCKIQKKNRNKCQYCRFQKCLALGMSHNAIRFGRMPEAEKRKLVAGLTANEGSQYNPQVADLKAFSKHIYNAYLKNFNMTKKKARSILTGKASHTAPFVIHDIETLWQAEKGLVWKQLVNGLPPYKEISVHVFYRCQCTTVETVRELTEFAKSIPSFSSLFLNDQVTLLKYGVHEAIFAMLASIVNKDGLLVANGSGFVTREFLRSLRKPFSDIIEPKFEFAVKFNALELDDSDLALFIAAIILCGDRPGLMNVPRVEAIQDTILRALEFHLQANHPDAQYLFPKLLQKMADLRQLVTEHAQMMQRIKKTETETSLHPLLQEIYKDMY
Chain of Bile acid receptor (Homo sapiens) (Q96RI1 whole entry, looked up): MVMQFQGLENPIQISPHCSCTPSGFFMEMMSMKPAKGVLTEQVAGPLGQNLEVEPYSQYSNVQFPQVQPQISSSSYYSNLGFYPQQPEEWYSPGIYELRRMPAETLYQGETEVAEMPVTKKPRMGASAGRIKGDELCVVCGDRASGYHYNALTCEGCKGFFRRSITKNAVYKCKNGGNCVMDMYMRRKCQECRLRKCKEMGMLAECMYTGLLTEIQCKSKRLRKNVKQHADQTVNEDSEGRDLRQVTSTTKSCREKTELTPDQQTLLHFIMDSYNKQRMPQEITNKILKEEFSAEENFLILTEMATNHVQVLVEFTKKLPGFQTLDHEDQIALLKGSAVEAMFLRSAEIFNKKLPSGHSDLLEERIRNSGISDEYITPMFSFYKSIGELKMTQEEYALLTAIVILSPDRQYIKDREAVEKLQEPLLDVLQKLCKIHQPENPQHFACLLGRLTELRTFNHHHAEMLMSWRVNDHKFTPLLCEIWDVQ
Chain of Vitamin D3 receptor (Homo sapiens) (P11473 whole entry, looked up): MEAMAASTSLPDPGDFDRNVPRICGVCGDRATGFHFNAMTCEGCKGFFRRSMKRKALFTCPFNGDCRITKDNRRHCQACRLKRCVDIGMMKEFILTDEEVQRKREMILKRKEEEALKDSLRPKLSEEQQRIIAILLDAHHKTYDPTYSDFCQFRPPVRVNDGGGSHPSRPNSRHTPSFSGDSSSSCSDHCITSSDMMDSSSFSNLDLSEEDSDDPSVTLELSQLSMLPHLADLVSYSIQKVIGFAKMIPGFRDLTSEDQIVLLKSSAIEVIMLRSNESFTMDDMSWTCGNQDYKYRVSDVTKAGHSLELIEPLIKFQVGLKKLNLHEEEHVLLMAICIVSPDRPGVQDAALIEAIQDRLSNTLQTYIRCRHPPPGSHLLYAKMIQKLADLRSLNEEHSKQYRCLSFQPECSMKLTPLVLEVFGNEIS
Chain of Peroxisome proliferator-activated receptor gamma (Homo sapiens) (P37231 whole entry, looked up): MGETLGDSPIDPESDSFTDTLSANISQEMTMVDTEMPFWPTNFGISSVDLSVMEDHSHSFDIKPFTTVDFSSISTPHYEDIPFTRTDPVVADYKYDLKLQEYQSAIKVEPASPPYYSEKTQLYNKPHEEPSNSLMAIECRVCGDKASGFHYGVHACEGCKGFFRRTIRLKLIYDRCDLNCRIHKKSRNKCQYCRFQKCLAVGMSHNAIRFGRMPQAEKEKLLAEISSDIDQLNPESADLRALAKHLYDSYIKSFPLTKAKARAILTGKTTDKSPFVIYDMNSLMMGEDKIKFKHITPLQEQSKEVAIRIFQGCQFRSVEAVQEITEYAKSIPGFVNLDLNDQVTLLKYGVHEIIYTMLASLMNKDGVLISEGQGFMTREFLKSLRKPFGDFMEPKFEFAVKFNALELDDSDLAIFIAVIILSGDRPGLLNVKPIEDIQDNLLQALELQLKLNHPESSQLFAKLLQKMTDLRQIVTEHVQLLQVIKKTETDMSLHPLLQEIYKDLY

O=C1c2ccccc2C(=O)c2cc(O)ccc21
inactive: Potency [2] | Potency [3] | outcome [4] | outcome [5] | outcome [6] | outcome [7] | outcome [8] | outcome [9] | outcome [10] | outcome [11] | outcome [12] | outcome [13]
active: Potency [1] 61.2 µM

C=CN1CCCCCC1=O
inactive: Potency [14] | outcome [15] | Potency [16] | outcome [17] | outcome [5] | outcome [7] | outcome [8] | outcome [9] | outcome [10] | outcome [11] | outcome [12]

Cc1ccc(-c2ccccc2C#N)cc1
inactive: Potency [3] | outcome [15] | Potency [16] | outcome [17] | outcome [4] | outcome [5] | outcome [6] | outcome [7] | outcome [9] | outcome [18] | outcome [10] | outcome [19] | outcome [11] | outcome [12] | outcome [13]

COc1cc2c(cc1OC)-c1cc3ccc(OC)c(OC)c3c[n+]1CC2
inactive: Potency [14] | Potency [2] | Potency [3] | outcome [15] | Potency [16] | outcome [17] | outcome [4] | outcome [6] | outcome [10] | outcome [11] | outcome [12]

CN(C)CCCCCCN(C)C
inactive: outcome [15] | Potency [16] | outcome [4] | outcome [5] | outcome [6] | outcome [18] | outcome [10] | outcome [19] | outcome [11] | outcome [12] | outcome [13]

NC(=O)N1c2ccccc2CC(=O)c2ccccc21
inactive: Potency [14] | outcome [15] | Potency [16] | outcome [17] | outcome [4] | outcome [5] | outcome [6] | outcome [7] | outcome [9] | outcome [10] | outcome [11] | outcome [12]

CCOc1c(N2CCOCC2)cnn(C)c1=O
inactive: outcome [15] | Potency [16] | outcome [17] | outcome [4] | outcome [5] | outcome [6] | outcome [7] | outcome [8] | outcome [9] | outcome [10] | outcome [11] | outcome [12] | outcome [13]

CC(C)C(=O)OC(=O)C(C)C
inactive: Potency [14] | Potency [16] | outcome [4] | outcome [5] | outcome [6] | outcome [7] | outcome [8] | outcome [9] | outcome [10] | outcome [11] | outcome [12]

COc1cc(-c2ccc(=O)[nH]n2)ccc1OC(F)F
inactive: Potency [20] | outcome [15] | Potency [16] | outcome [17] | outcome [4] | outcome [5] | outcome [6] | outcome [8] | outcome [18] | outcome [19]

Cc1ncc(COP(=O)(O)O)c(C=O)c1O
inactive: Potency [1] | Potency [14] | Potency [3] | outcome [15] | outcome [4] | outcome [6] | outcome [7] | outcome [8] | outcome [10] | outcome [11] | outcome [12] | outcome [13]

Cc1cc(C)c(N=Nc2c(O)c(S(=O)(=O)O)cc3cc(S(=O)(=O)O)ccc23)cc1C
inactive: activation [1] -3.38% [at 8.47 µM] | viability change, negative = cytotoxic [14] -19.3% [at 8.47 µM] | activation [2] -9.42% [at 7.08 µM] | activity change, negative = cytotoxicity [15] -10.4% [at 5.95 µM] | activation [16] -8.59% [at 8.36 µM] | viability change, negative = cytotoxic [17] -2.33% [at 8.36 µM] | activity change, negative = cytotoxicity [4] -2.28% [at 5.95 µM] | activation [5] -0.565% [at 5.95 µM] | activity change, negative = cytotoxicity [6] -0.611% [at 5.95 µM] | activation [7] 6.93% [at 5.95 µM] | ratio activity, negative = inhibition [9] 0.853% [at 6.26 µM] | viability change, negative = cytotoxic [10] 0.0024% [at 5.95 µM] | activity change, negative = cytotoxicity [11] 0.502% [at 5.95 µM] | activation [12] 0.83% [at 6.01 µM] | activity change, negative = inhibition [13] -3.01% [at 6.95 µM]
